According to PubChem BioAssay (NCI):
About 83,000 compounds went through this panel and 20% of them were active in at least one assay; those are over-represented in the sample as a whole.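 Growth was measured after 48 h exposure to one concentration of compound in 96-well plates. Values under 10 count as active.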 Active and inactive are the calls of the source.

Experiments:
Experiment in all cases: NCI-60 one-dose screen, 48 h (100 = growth as untreated, 0 = no growth, -100 = all killed)
Details in all cases: 10 µM unless noted
HCT-15 colon = tested on: HCT-15 colon
HT29 colon = tested on: HT29 colon
SNB-75 CNS = tested on: SNB-75 CNS
SNB-19 CNS = tested on: SNB-19 CNS
U251 CNS = tested on: U251 CNS
PC-3 prostate = tested on: PC-3 prostate
SK-MEL-5 melanoma = tested on: SK-MEL-5 melanoma
UACC-62 melanoma = tested on: UACC-62 melanoma
LOX IMVI melanoma = tested on: LOX IMVI melanoma
SK-MEL-28 melanoma = tested on: SK-MEL-28 melanoma
SK-MEL-2 melanoma = tested on: SK-MEL-2 melanoma
EKVX NSCLC = tested on: EKVX NSCLC
SN12C renal = tested on: SN12C renal
UO-31 renal = tested on: UO-31 renal
TK-10 renal = tested on: TK-10 renal
ACHN renal = tested on: ACHN renal
A498 renal = tested on: A498 renal
CCRF-CEM leukemia = tested on: CCRF-CEM leukemia
MOLT-4 leukemia = tested on: MOLT-4 leukemia
CAKI-1 renal = tested on: CAKI-1 renal

Measured: growth

COc1ccc2c(c1)c(CC(=O)[Se]CC(=O)O)c(C)n2C(=O)c1ccc(Cl)cc1
inactive: HCT-15 colon 93% | HT29 colon 75.5% | SNB-75 CNS 101% | SNB-19 CNS 40.7% | U251 CNS 62% | PC-3 prostate 93.8% | SK-MEL-5 melanoma 56.7% | UACC-62 melanoma 63.6% | LOX IMVI melanoma 72.1% | SK-MEL-28 melanoma 90.3% | SK-MEL-2 melanoma 102% | EKVX NSCLC 103% | SN12C renal 58.5% | UO-31 renal 94.4% | TK-10 renal 104% | ACHN renal 103% | A498 renal 69.3% | CCRF-CEM leukemia 94.6% | MOLT-4 leukemia 99.8%

COc1c(N2CC3CCCNC3C2)c(F)cc2c(=O)c(C(=O)N/N=C/c3ccc(Br)cc3)cn(C3CC3)c12 (centres undefined)
active: HCT-15 colon 1.76% | LOX IMVI melanoma -73.5%
inactive: HT29 colon 13.6% | SNB-75 CNS 103% | SNB-19 CNS 88.3% | U251 CNS 86.9% | PC-3 prostate 65.1% | SK-MEL-5 melanoma 84% | UACC-62 melanoma 43% | SK-MEL-28 melanoma 86.2% | SK-MEL-2 melanoma 100% | EKVX NSCLC 90.4% | SN12C renal 78.8% | UO-31 renal 60.5% | TK-10 renal 121% | ACHN renal 89.2% | A498 renal 74.3% | CCRF-CEM leukemia 55.3% | MOLT-4 leukemia 54.9%

O=C(NNc1nc2cc(F)ccc2n2c(CO)ccc12)c1cnccn1
active: SK-MEL-5 melanoma 6.38% | UACC-62 melanoma -14.8% | LOX IMVI melanoma 1.5% | EKVX NSCLC 4.53% | UO-31 renal 8.71% | A498 renal 8.46% | CCRF-CEM leukemia 7.36% | MOLT-4 leukemia 2.51%
inactive: HCT-15 colon 22.9% | HT29 colon 22% | SNB-75 CNS 42.9% | SNB-19 CNS 21.8% | U251 CNS 16.5% | PC-3 prostate 23.6% | SK-MEL-28 melanoma 25.1% | SK-MEL-2 melanoma 21.7% | SN12C renal 21.5% | TK-10 renal 21% | ACHN renal 10.2%

COc1ccc(NC2=C(Cl)C(=O)c3nc(C)ccc3C2=O)cc1OC
inactive: HCT-15 colon 82.3% | HT29 colon 110% | SNB-75 CNS 111% | SNB-19 CNS 94.6% | U251 CNS 106% | PC-3 prostate 70.6% | SK-MEL-5 melanoma 86.6% | UACC-62 melanoma 71.8% | SK-MEL-28 melanoma 102% | SK-MEL-2 melanoma 100% | EKVX NSCLC 50.8% | SN12C renal 90.5% | UO-31 renal 100% | TK-10 renal 149% | ACHN renal 95% | A498 renal 82.6% | CCRF-CEM leukemia 15.3% | MOLT-4 leukemia 69.8%
active: LOX IMVI melanoma -3.09%

COc1ccc(Oc2ccc(/C=N/NC(=O)CSc3nc4ccccc4c(=O)n3-c3ccc(Cl)cc3)cc2)cc1
active: ACHN renal 7.83%
inactive: HCT-15 colon 56% | HT29 colon 16.1% | SNB-75 CNS 41.6% | SNB-19 CNS 61.5% | U251 CNS 36.5% | PC-3 prostate 63.7% | SK-MEL-5 melanoma 78% | UACC-62 melanoma 61.9% | LOX IMVI melanoma 14.7% | SK-MEL-28 melanoma 89.3% | SK-MEL-2 melanoma 97.6% | EKVX NSCLC 69.4% | SN12C renal 52.7% | UO-31 renal 47.7% | TK-10 renal 96.5% | A498 renal 72.9% | CCRF-CEM leukemia 63.5% | MOLT-4 leukemia 61.7%

CC(=O)c1ccc(Nc2nc(SCC(C)C)nc(-c3ccc(F)cc3)c2C#N)cc1
inactive: HCT-15 colon 104% | HT29 colon 107% | SNB-75 CNS 125% | SNB-19 CNS 112% | U251 CNS 104% | PC-3 prostate 108% | SK-MEL-5 melanoma 101% | UACC-62 melanoma 108% | LOX IMVI melanoma 112% | SK-MEL-28 melanoma 108% | SK-MEL-2 melanoma 109% | EKVX NSCLC 114% | SN12C renal 110% | UO-31 renal 115% | ACHN renal 104% | CAKI-1 renal 115% | A498 renal 117% | CCRF-CEM leukemia 107% | MOLT-4 leukemia 107%

COc1ccc(COc2ccc(/C=C3\C(=O)Nc4ccccc43)cc2OC)cc1
inactive: HCT-15 colon 105% | HT29 colon 108% | SNB-75 CNS 97.4% | SNB-19 CNS 97.3% | U251 CNS 109% | PC-3 prostate 95.8% | SK-MEL-5 melanoma 108% | UACC-62 melanoma 96.7% | LOX IMVI melanoma 96.6% | SK-MEL-28 melanoma 107% | SK-MEL-2 melanoma 108% | EKVX NSCLC 99.8% | SN12C renal 99.6% | UO-31 renal 80.4% | TK-10 renal 113% | ACHN renal 92.4% | A498 renal 110% | CCRF-CEM leukemia 104% | MOLT-4 leukemia 102%

NC(N)=Nc1ccc(Oc2cccc(NC(N)=Nc3ccc(Br)cc3)c2)cn1
active: LOX IMVI melanoma 0.0918%
inactive: HCT-15 colon 85.4% | HT29 colon 59.7% | SNB-75 CNS 68.6% | SNB-19 CNS 18.8% | U251 CNS 43.1% | PC-3 prostate 38.2% | SK-MEL-5 melanoma 35.6% | UACC-62 melanoma 63.2% | SK-MEL-28 melanoma 82.9% | SK-MEL-2 melanoma 84.3% | EKVX NSCLC 62% | SN12C renal 20.6% | UO-31 renal 85% | TK-10 renal 69.1% | ACHN renal 95.5% | A498 renal 64.3% | CCRF-CEM leukemia 58.5% | MOLT-4 leukemia 65%

Cc1ccc(-n2cc(/C=N/NC(=O)c3nc(N)n[nH]3)c(-c3ccc(S(C)(=O)=O)cc3)n2)cc1
inactive: HCT-15 colon 86.4% | HT29 colon 105% | SNB-75 CNS 92.2% | SNB-19 CNS 97.4% | U251 CNS 101% | PC-3 prostate 96.8% | SK-MEL-5 melanoma 103% | UACC-62 melanoma 88.5% | LOX IMVI melanoma 90.2% | SK-MEL-28 melanoma 101% | SK-MEL-2 melanoma 103% | EKVX NSCLC 92.9% | SN12C renal 96.6% | UO-31 renal 92.6% | ACHN renal 101% | CAKI-1 renal 92.6% | A498 renal 97.6% | CCRF-CEM leukemia 84% | MOLT-4 leukemia 97.9%

CCN(CC)c1cn(-c2ccc(S(N)(=O)=O)cc2)nn1
inactive: HCT-15 colon 105% | HT29 colon 97.9% | SNB-75 CNS 83% | SNB-19 CNS 102% | U251 CNS 100% | PC-3 prostate 101% | SK-MEL-5 melanoma 104% | UACC-62 melanoma 94.9% | LOX IMVI melanoma 106% | SK-MEL-28 melanoma 105% | SK-MEL-2 melanoma 109% | EKVX NSCLC 105% | SN12C renal 105% | UO-31 renal 91.8% | ACHN renal 106% | CAKI-1 renal 93.9% | A498 renal 83.4% | CCRF-CEM leukemia 106% | MOLT-4 leukemia 97.7%

COc1c(N2CC3CCCNC3C2)c(F)cc2c(=O)c(C(=O)N/N=C/c3ccc4c(c3)OCO4)cn(C3CC3)c12 (centres undefined)
active: HCT-15 colon 3.7% | HT29 colon -19.2% | LOX IMVI melanoma -64.3%
inactive: SNB-75 CNS 102% | SNB-19 CNS 80.5% | U251 CNS 12.4% | PC-3 prostate 60.1% | SK-MEL-5 melanoma 22.8% | UACC-62 melanoma 90.7% | SK-MEL-28 melanoma 96.5% | SK-MEL-2 melanoma 103% | EKVX NSCLC 66.6% | SN12C renal 82.9% | UO-31 renal 64.9% | TK-10 renal 124% | ACHN renal 85.3% | A498 renal 105% | CCRF-CEM leukemia 31.7% | MOLT-4 leukemia 59.3%

NC(N)=Nc1ccc(Oc2cccc(NC(N)=Nc3ccc(I)cc3F)c2)cn1
inactive: HCT-15 colon 87.4% | HT29 colon 31.8% | SNB-75 CNS 77.5% | SNB-19 CNS 26.3% | U251 CNS 46.1% | PC-3 prostate 28.1% | SK-MEL-5 melanoma 48.8% | UACC-62 melanoma 63% | LOX IMVI melanoma 12.8% | SK-MEL-28 melanoma 71.9% | SK-MEL-2 melanoma 86.8% | EKVX NSCLC 63% | SN12C renal 39.4% | UO-31 renal 83.8% | TK-10 renal 71.3% | ACHN renal 94.9% | A498 renal 49% | CCRF-CEM leukemia 43.2% | MOLT-4 leukemia 42.8%

O=C(NNc1nc2cc(F)ccc2n2c(CN3CCC(O)C3)ccc12)c1cnccn1 (centres undefined)
active: SK-MEL-5 melanoma 4.28% | UACC-62 melanoma 0.128% | LOX IMVI melanoma -0.788% | MOLT-4 leukemia 3.23%
inactive: HCT-15 colon 25.7% | HT29 colon 23.8% | SNB-75 CNS 51.9% | SNB-19 CNS 22.3% | U251 CNS 19.9% | PC-3 prostate 25.2% | SK-MEL-28 melanoma 25.5% | SK-MEL-2 melanoma 20% | EKVX NSCLC 10.1% | SN12C renal 24.3% | UO-31 renal 11% | TK-10 renal 20.5% | ACHN renal 14.3% | A498 renal 26.2% | CCRF-CEM leukemia 10.3%

NC(N)=Nc1ccc(Oc2cccc(NC(N)=Nc3ccc(Cl)c(C(F)(F)F)c3)c2)cn1
active: LOX IMVI melanoma -59.8%
inactive: HCT-15 colon 85.8% | HT29 colon 28.9% | SNB-75 CNS 69.3% | SNB-19 CNS 16.6% | U251 CNS 25.6% | PC-3 prostate 13.4% | SK-MEL-5 melanoma 31.9% | UACC-62 melanoma 40.2% | SK-MEL-28 melanoma 61.6% | SK-MEL-2 melanoma 59.5% | EKVX NSCLC 65.5% | SN12C renal 25.2% | UO-31 renal 78.9% | TK-10 renal 69.3% | ACHN renal 88.3% | A498 renal 36.7% | CCRF-CEM leukemia 23.9% | MOLT-4 leukemia 23.6%

CCOc1ccc(NC2=C(Cl)C(=O)c3nc(C)ccc3C2=O)cc1
active: HCT-15 colon -83.2% | SK-MEL-5 melanoma -98.6% | UACC-62 melanoma -43.3% | LOX IMVI melanoma -76.4% | SK-MEL-28 melanoma 8.93% | SK-MEL-2 melanoma -49.8% | EKVX NSCLC -97.5% | SN12C renal -57.3% | UO-31 renal -65% | ACHN renal -98.4% | CCRF-CEM leukemia 0.626% | MOLT-4 leukemia -46.7%
inactive: HT29 colon 15.9% | SNB-75 CNS 96.5% | SNB-19 CNS 44.7% | U251 CNS 15.6% | PC-3 prostate 10.4% | TK-10 renal 121% | A498 renal 101%

COC(=O)C[Se]C(=O)Cc1c(C)n(C(=O)c2ccc(Cl)cc2)c2ccc(OC)cc12
inactive: HCT-15 colon 11.5% | SNB-75 CNS 73.5% | SNB-19 CNS 31.7% | U251 CNS 46.2% | PC-3 prostate 72.7% | SK-MEL-5 melanoma 44.9% | UACC-62 melanoma 69.6% | SK-MEL-28 melanoma 62.8% | SK-MEL-2 melanoma 86.8% | EKVX NSCLC 15.1% | SN12C renal 57.1% | TK-10 renal 70.6% | ACHN renal 53.2% | A498 renal 70.6% | CCRF-CEM leukemia 50.1% | MOLT-4 leukemia 67.1%
active: HT29 colon 9.65% | LOX IMVI melanoma -54.9% | UO-31 renal 9.87%
